Only some compounds are listed: those with a hit (about 3.5% of all), similar ones and a draw of the others.
FBW7 activator: activators of human E3 ligase FBW7; Q969H0; AlphaScreen FBW7–phospho-cyclin E peptide binding, activator screen; normalized activity (activation), % at 26.1 µM; 0.13% of 650,000 active; AID 1259310; in the data active = normalized activity above about 1.9%;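 note: purified mutant Fbw7 with reduced substrate affinity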
TEAD-YAP block: TEAD-YAP interaction inhibition | inhibition, % at 9.12 µM | HEK-TIYL cells, TEAD-Gal4/YAP UAS-luciferase luminescence | 1.4% of 640,000 active; in the data active = inhibition above about 32%
MITF primary: blocks human microphthalmia-associated transcription factor; O75030; AlphaScreen MITF homodimerization, bead proximity signal; 0.91% of 650,000 active; AID 1259374; inhibition, % at 2.6 µM; in the data active = inhibition above about 50%
Target sequence (O75030 whole entry, looked up): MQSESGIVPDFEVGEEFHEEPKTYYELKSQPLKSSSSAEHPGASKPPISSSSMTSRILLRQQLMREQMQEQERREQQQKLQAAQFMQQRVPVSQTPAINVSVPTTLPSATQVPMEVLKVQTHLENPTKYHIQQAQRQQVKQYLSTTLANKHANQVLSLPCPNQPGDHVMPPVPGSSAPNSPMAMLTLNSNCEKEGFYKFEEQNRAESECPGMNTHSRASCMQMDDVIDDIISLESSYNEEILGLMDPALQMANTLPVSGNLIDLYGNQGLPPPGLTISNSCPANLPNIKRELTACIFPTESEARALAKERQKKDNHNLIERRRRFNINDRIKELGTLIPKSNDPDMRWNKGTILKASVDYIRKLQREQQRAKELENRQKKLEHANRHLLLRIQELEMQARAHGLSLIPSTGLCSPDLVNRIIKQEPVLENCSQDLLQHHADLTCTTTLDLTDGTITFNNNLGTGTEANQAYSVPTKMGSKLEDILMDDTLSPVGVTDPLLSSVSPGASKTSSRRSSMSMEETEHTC
GPR151 activ: human GPR151 activation. Q8TDV0. PathHunter beta-arrestin GPR151 cells, luminescence. activation, % at 11.2 µM. 1% of 650,000 active. AID 1508602; in the data active = activation above about 4.9%
MITF confirm: human MITF inhibition, confirmation | shares compounds with MITF primary | AlphaScreen MITF homodimerization, biotin/His-MITF beads | inhibition, % at 2.6 µM | 16% of 4,700 active;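 active = inhibition above a cutoff derived from the DMSO control wells, cut at about 28% in these data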;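 note: inhibitors lower the bead chemiluminescence by keeping MITF from dimerizing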
AlphaScreen DR: counter-screen: compounds optically interfering with AlphaScreen; AlphaScreen optical interference counterscreen, cell-free; shares compounds with MITF primary; 6% of 480 active; IC50, µM; call rule not given here
AS interf ctr: optically interferes with AlphaScreen signal. shares compounds with MITF primary. 7.6% of 4,700 active. AID 1259376. inhibition, % at 2.6 µM. LysRS AlphaScreen counterscreen, signal interference, triplicate;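 active = inhibition above a cutoff derived from the DMSO control wells, cut at about 30% in these data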
A number is an active result; 0 = inactive; - = no result shown.

SMILES	FBW7 activator	TEAD-YAP block	MITF primary	GPR151 activ	MITF confirm	AS interf ctr	others
C1=C(c2ccccc2)CCN(Cn2cnc3ccccc32)C1	0	0	0	0	-	-
Clc1ccc(CN2CCN(Cc3cccc(Cl)c3)CC2)cc1	0	0	71	0	0	0
O=C(c1nc2sccn2c1CN1CC=C(c2ccccc2)CC1)N1CCCCC1	0	0	0	0	-	-
Cc1ccc(CN2CCN(Cc3cccc(C)c3)CC2)cc1	0	0	64	0	0	0
CCC(C)N1CCN(C(=O)COc2ccc(C)cc2)CC1 (configuration not stated)	0	0	54	0	0	0
O=c1c2ccccc2nc(/C=C/c2ccc(O)cc2)n1-c1ccc([N+](=O)[O-])cc1	0	0	0	0	-	-
CCC(CC)N1CCN(Cc2ccc(OC)c(OC)c2)CC1	0	0	69	0	0	0
c1ccc(CN2CCN(C3CCCCC3)CC2)cc1	0	0	75	0	0	0
Cc1nn(CC(=O)N2CCC3(CC2)OCCO3)c2ccccc12	0	0	0	0	-	-
CCOc1ccc(CN2CCN(CCO)CC2)cc1	0	0	0	0	-	-
C=CCC1(C(CC(=O)CCC)c2ccccc2)C(=O)NC(=O)NC1=O (configuration not stated)	0	0	0	0	-	-
COc1ccc(CC2C(=O)N(C)C(=O)N(C)C2=O)c(OC)c1OC	0	0	0	0	-	-
CCN1CCN(C(=O)COc2cccc(Br)c2)CC1	0	0	0	0	-	-
COc1ccc(CN2CCN(C)C(CCO)C2)cc1OC (configuration not stated)	0	0	0	0	-	-
COc1cccc(CN2CCN(Cc3cccc(C)c3)CC2)c1	0	0	74	0	0	0
CN1CC=C(c2noc(CCC(=O)Nc3ccccc3Cl)n2)CC1	0	0	0	0	-	-
Fc1ccc(CN2CCN(Cc3ccc(F)cc3)CC2)cc1	0	0	74	0	0	0
COc1cc(/C=N\Nc2nn[nH]n2)ccc1OC(=O)N(C)C	0	0	0	0	-	-
Cc1cccc(OCC(=O)N2CCN(Cc3cccc(Br)c3)CC2)c1	0	0	61	0	35	0	AlphaScreen DR=0
Cc1ccc(OCC(=O)N2CCN(Cc3ccc(Br)cc3)CC2)cc1	0	0	70	0	0	0
CCOc1ccccc1CC1(CCc2ccncc2)C(=O)N(C)C(=O)N(C)C1=O	0	0	0	0	-	-
O=C(Cc1ccccc1)N1CCN(Cc2cccc(F)c2)CC1	0	0	54	0	0	0
C=CCOC(=O)C1=C(C)OC(N)=C(C(=O)OC(C)C)C12C(=O)Nc1ccccc12 (configuration not stated)	0	0	0	0	-	-
CCN1CCN(Cc2ccc(F)c(Br)c2)CC1	0	0	0	0	-	-
Cc1n[nH]c(C)c1CCN1CCOCC1	0	0	0	0	-	-
SMILES	FBW7 activator	TEAD-YAP block	MITF primary	GPR151 activ	MITF confirm	AS interf ctr	others
Cc1cccc(CN2CCN(Cc3ccccc3C)CC2)c1	0	0	64	0	0	0
Cc1cccc(CN2CCN(Cc3ccccc3[N+](=O)[O-])CC2)c1	0	0	64	0	0	0
CC[C@@]1(O)C[C@H](O[C@H]2C[C@H](N(C)C)[C@H](O)[C@H](C)O2)c2c(cc3c(c2O)C(=O)c2c(O)ccc(O)c2C3=O)[C@H]1C(=O)OC	0	0	0	0	-	-
Cc1ccc(NC(=O)c2cccn(Cc3cccc(Cl)c3)c2=O)cc1C	0	0	0	0	-	-
CC1O[C@@H](OC2C[C@@H](O)[C@]3(CO)[C@H]4[C@H](O)C[C@]5(C)C(C6=CC(=O)OC6)CC[C@]5(O)[C@@H]4CC[C@]3(O)C2)C(O)[C@@H](O)[C@H]1O (some centres not stated)	0	-	0	0	-	-
O=C(Cc1ccccc1)N1CCN(Cc2cccnc2)CC1	0	0	69	0	0	0
CSc1ccc(CN2CCN(C)CC2)cc1	0	0	0	0	-	-
CCC(CC)N1CCN(Cc2ccc(OC)cc2)CC1	0	0	54	0	0	0
Fc1cccc(CN2CCN(Cc3ccc4c(c3)OCO4)CC2)c1	0	0	56	0	0	0
CCc1ccc(CN2CCN(Cc3cccc(Cl)c3)CC2)cc1	0	0	64	0	0	0
CCOC(=O)C1C2NC(=S)N(c3ccccc3)C1(C)Oc1c(OCC)cccc12 (configuration not stated)	0	0	0	0	-	-
CCn1c2ccccc2c2cc(CN3CCN(C)CC3)ccc21	0	0	63	0	0	0
COc1ccc(CCNC2CCC(C)C2)cc1 (configuration not stated)	0	0	0	0	-	-
Clc1ccc(CN2CCN(Cc3ccccc3Cl)CC2)cc1	0	0	78	0	0	0
COc1ccc(CN2CCN(C(C)C)CC2)c(OC)c1	0	0	71	0	0	0
COc1ccccc1N1CCN(Cc2ccccc2C)CC1	0	0	0	0	-	-
COc1ccc2[nH]c(C)c(CCNCc3cccc(OC)c3OC)c2c1	0	0	52	0	0	0
O=[N+]([O-])c1ccccc1CN1CCN(c2ccc(F)cc2)CC1	0	0	54	0	0	0
O=C(N1CCN(c2ccc(F)cc2)CC1)C(O)(c1ccccc1)c1ccccc1	0	0	0	0	-	-
NC(=O)C(Cl)c1ccc(Br)cc1 (configuration not stated)	0	0	0	0	-	-
O=C(Cc1noc2ccccc12)N1CCN(Cc2nc3ccccc3[nH]2)CC1	0	0	77	0	0	0
CCN1CCN(Cc2c(Cl)cccc2Cl)CC1	0	0	69	0	0	0
CCOC(=O)C1=C(N)OC(C)=C(C(=O)OCCOC)C12C(=O)Nc1ccccc12 (configuration not stated)	0	0	0	0	-	-
O=P(Oc1ccccc1)(Oc1ccccc1)N1CCCCC1	0	0	0	0	-	-
Cc1cccc(CN2CCN(C(=O)Cc3ccccc3)CC2)c1	0	0	0	0	-	-
SMILES	FBW7 activator	TEAD-YAP block	MITF primary	GPR151 activ	MITF confirm	AS interf ctr	others
COc1ccccc1CN1CCN(Cc2ccccc2OC)CC1	0	0	75	0	0	0
CC1(C)CC(=O)c2sc(N[N+](=O)[O-])nc2C1	0	0	84	0	0	0
CCOc1ccc(CN(CCc2ccc3c(c2)OCO3)Cc2ccc([N+](=O)[O-])cc2)cc1	0	0	54	0	0	0
CCC(C)N1CCN(C(=O)COc2cccc(C)c2)CC1 (configuration not stated)	0	0	0	0	-	-
CCOC(=O)C1C2NC(=S)N(c3ccc(C)cc3)C1(C)Oc1c(OCC)cccc12 (configuration not stated)	0	0	53	0	41	0
CCOc1cc(CN2CCN(C(C)C)CC2)ccc1OC	0	0	55	0	0	0
O=c1c2ccccc2nc(-c2cccs2)n1-c1ccccn1	0	0	0	0	-	-
CCN1CCN(c2c(Cl)cccc2NC(C)=O)CC1	0	0	0	0	-	-
Brc1ccccc1CN1CCN(Cc2ccc3c(c2)OCO3)CC1	0	0	60	0	0	0
CCOc1cc(CN2CCN(Cc3ccccc3)CC2)ccc1O	0	0	56	0	0	0
Clc1cccc(CN2CCN(Cc3cccc(Br)c3)CC2)c1	0	0	0	0	-	-
Fc1cccc(CN2CCN(Cc3ccc(Cl)cc3)CC2)c1	0	0	70	0	0	0

Screening data deposited in PubChem by The Scripps Research Institute Molecular Screening Center.
